Compound activity as filed in PubChem BioAssay.
SARS PLpro yeast – inhibitors of SARS-CoV papain-like protease in yeast. Potency, µM (top dose mostly 32.9 µM), without a hit: at the highest dose activity, positive = growth rescue, most hits filed as activators. AID 485353. S. cerevisiae expressing SARS-CoV PLpro, growth rescue. actives 0.19% (n = 330,000); calls by dose curve; note: 0% is about no effect; nearly all actives have a fitted effect of over 55% in size
AmpC no deterg – blocks E. coli AmpC beta-lactamase in detergent-free assay; actives 0.52% (n = 330,000); P00811; Potency, µM (highest dose often 57.1 µM), for inactives: at the highest dose activity change, negative = inhibition, actives largely listed as inhibitors; AID 485341; AmpC nitrocefin hydrolysis, absorbance 480 nm, 0.0001% Triton;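 note: plate controls were no compound for no effect and no enzyme for full effect; nearly all actives have a fitted effect of over 20% in size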
Target sequence (P00811 whole entry, looked up): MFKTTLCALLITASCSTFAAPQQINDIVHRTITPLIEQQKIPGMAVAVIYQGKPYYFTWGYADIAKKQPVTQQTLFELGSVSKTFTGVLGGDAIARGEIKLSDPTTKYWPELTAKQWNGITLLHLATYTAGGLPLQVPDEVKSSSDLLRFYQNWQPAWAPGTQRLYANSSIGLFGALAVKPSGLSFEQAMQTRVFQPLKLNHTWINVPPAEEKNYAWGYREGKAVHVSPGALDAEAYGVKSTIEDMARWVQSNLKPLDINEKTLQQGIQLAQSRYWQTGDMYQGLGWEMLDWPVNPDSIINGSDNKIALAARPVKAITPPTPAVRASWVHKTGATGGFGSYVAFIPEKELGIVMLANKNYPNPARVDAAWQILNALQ
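20 mM phosphate pH 7.0 + 0.01% (detergent screen) or 0.0001% Triton X-100; 5.3 nM AmpC reagent; cpd preinc 15 min RT; nitrocefin (800 uM stock) to start; A480 q20 s × 4 min; Activity was normalised to no-enzyme and no-compound control wells.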
Sm TGR block – S. mansoni TGR enzyme inhibition | Q962Y6 | purified TGR, DTNB reduction, TNB absorbance 405 nm | Potency, µM (top dose mostly 114 µM), for inactives: top-dose activity change, negative = inhibition, most hits filed as inhibitors | actives 3% (n = 360,000); note: % is set by controls: 0 for no effect and ±100 for the full control effect; nearly all actives have a fitted effect of over 60% in size
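TGR 20 nM + NADPH 100 uM (dispensed conc.), cpd preinc 15 min RT; start with NADPH (500 uM addition) then DTNB (15 mM addition). Kinetic TNB absorbance, 405 nm filter. Four-parameter Hill fit across titration.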
AmpC detergent – inhibitors of E. coli AmpC beta-lactamase with detergent; Potency, µM (series often up to 114 µM), inactives show at the highest dose activity change, negative = inhibition, usual class: inhibitors; P00811; AmpC hydrolysis of nitrocefin, absorbance 480 nm, 0.01% Triton; actives 0.041% (n = 370,000);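 note: 0% = no-compound wells and -100% = no-enzyme wells; nearly all actives have a fitted effect of over 25% in size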
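AmpC (5.3 nM in the dispensed reagent) in 20 mM phosphate pH 7.0 with 0.01% (detergent screen) or 0.0001% Triton X-100 was preincubated with compounds for 15 min at room temperature. Nitrocefin was then added from an 800 uM solution, and hydrolysis was followed at 480 nm.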
Pf growth 96h – P. falciparum growth inhibition at 96 hours | P. falciparum luciferase reporter growth, 96 h | Potency, µM (doses to about 28.7 µM), inactives show at the top dose activity change, negative = inhibition, most hits filed as inhibitors | actives 6.9% (n = 320,000) | AID 504834; note: % is set by controls: 0 for no effect and ±100 for the full control effect
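P. falciparum expressing integrated firefly luciferase, in erythrocytes at 2% hematocrit, 0.05% parasitemia, incubated with compounds 96 h at 37 C, 5% CO2. Growth inhibition read as loss of luminescence; two-generation exposure targets delayed-death apicoplast inhibitors.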
Pf growth 48h – P. falciparum growth inhibition at 48 hours (one generation); P. falciparum luciferase growth in erythrocytes, 48 h; Potency, µM (highest dose often 28.7 µM), inactives show at the highest dose activity change, negative = inhibition, actives largely listed as inhibitors; actives 5.9% (n = 310,000); note: % is set by controls: 0 for no effect and ±100 for the full control effect
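Compounds are pin-transferred into medium, infected erythrocytes (2% hematocrit, 0.1% parasitemia final) are added, and plates sit one parasite generation at 37 C in 5% CO2. Detection reagent is then added and luminescence measured.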
* hit, by the source's call; u = inconclusive; x = no result given; [ ] = another dose, or the depositor's remark. The list is not random: actives were taken first. Their share in the collection is about 12%. Unless noted, calls come from the whole dose curve; as a rule, active = well fitted curve in the direction sought with a large enough effect; inconclusive = small, poorly fitted or top-dose-only effect, or another doubt; inactive = no such curve, though single readings can be large; an effect the other way counts as inactive or inconclusive. Potency is the fitted concentration of half-maximal effect.

SMILES	SARS PLpro yeast	AmpC no deterg	Sm TGR block	AmpC detergent	Pf growth 96h	Pf growth 48h
COc1ccc(-c2csc(NC(=S)NC(=O)c3cccs3)n2)cc1Br	-1%	-35%	-27%	-3%	-8%	0%
OC(c1cccc(Cl)c1)c1nccc2ccccc12 (stereo not given)	1%	-10%	-15%	-11%	u	74%
CCOc1ccccc1OCC(=O)Nc1cc(S(=O)(=O)N2CCCCC2)ccc1OC	1%	-21%	-3%	0%	2%	u
CN(C)c1ccc(CNC(=O)C2CCN(c3nnc(-n4cccc4)s3)CC2)cc1	x	x	7%	19%	x	x
Cc1ccc(NC(=O)C(NC2CCCc3ccccc32)c2ccccc2)cc1Cl (stereo not given)	-36%	-20%	-3%	u	u	u
COCCCN1C(=O)C2C(C(=O)Nc3cc(C)cc(C)c3)C3C=CC2(O3)C1C(=O)NC1CCCCC1 (stereo not given)	-5%	11%	40µM*	-10%	u	-2%
COC(=O)CC1NCCc2cc(OC)c(OC)cc21 (stereo not given)	1%	-12%[11.4 µM]	-7%	-14%	23%	3%
NS(=O)(=O)c1ccc(Cl)cc1[N+](=O)[O-]	2%	-24%	-3%	8%	5%	28%
COc1cc(OC)cc(C(=O)NC(C(=O)NCCN(C)C)C23CC4CC(CC(C4)C2)C3)c1 (stereo not given)	-2%	155%	0%	-7%	2%[5.75 µM]	u
CCN(CC)c1ccc(NC(=S)NC(=O)c2cccs2)cc1	1%	-57%	8.9µM*	3%	u	u
Cc1ccc(-c2nc(CN(C)Cc3cccc4cnccc34)c(C)o2)s1	-2%	83%	u	1%	13µM*	u
COc1ccc(C(C)=O)cc1COC(=O)CNC(=O)c1ccc(Cl)cc1	-4%	-3%	3.2µM*	-4%	0%	20%
Cc1ccc(NC(=O)CN2C(=O)NC(Cc3c[nH]c4ccccc34)C2=O)cc1 (stereo not given)	1%	-24%	-14%	u	u	u
CCOC(=O)c1c(C)c(C(=O)NCCc2ccc(OC)cc2)c(C)n1CC	x	x	22µM*	7%	x	x
Cc1[nH]nc2c1C(c1ccc(OC(=O)c3ccco3)cc1)C(C#N)=C(N)O2 (stereo not given)	4%	-31%	-1%	u	-80%	3%
COc1ccc(C(=O)c2oc3ccccc3c2NC(=O)c2nc(SC)ncc2Cl)cc1Cl	x	x	2%	16%	x	x
CCOC(=O)c1c(NC(=O)C(c2ccccc2)c2ccccc2)sc2c1C1CCN2CC1	-9%	-6%	10%	1%	u	2.1µM*
CCOC(=O)C1=C(C)OC(N)=C(C#N)C1c1cc2ccccc2nc1N1CCCCC1 (stereo not given)	-2%	1%	-1%	-13%	1.3µM*	-12%
O=C(/C=C/c1ccccc1)/C=C/c1ccccc1	-33%	-41%	25µM*	0%	u	-25%
COC(=O)c1ccc(NC(=S)NC2c3ccccc3CC2O)cc1 (stereo not given)	0%	-15%	0%	1%	-18%	16%
COc1ccc(N=C/C=C2\C=C(c3ccccc3)OC(C)(C)O2)cc1	-21%	-13%	40µM*	u	u	u
CCn1c(=O)c2sccc2n2c(CCCC(=O)NC3CCN(Cc4ccccc4)CC3)nnc12	0%	-3%	-18%	3%	13µM*	11%
CC1OC23CCCCC2C(C#N)(C(=N)O3)C1(C#N)C#N (stereo not given)	-1%	-12%	u	u	-11%	-1%
O=C1/C(=C\c2ccc(O)cc2)SC(=S)N1c1cccnc1	0%	-7%	-10%	-13%	49%	14%
Cc1nc(NC(=O)c2ccccc2)sc1-c1csc(Nc2cccc(Cl)c2)n1	-2%	14µM*	10%	-12%	2.6µM*	9.3µM*
SMILES	SARS PLpro yeast	AmpC no deterg	Sm TGR block	AmpC detergent	Pf growth 96h	Pf growth 48h
O=C(OCCCN1CCCCC1)c1ccc(O)cc1	-2%	-7%	12%	-11%	2.6µM*	25%
COc1cccc(CNC(=O)CSc2c3c(nc4ccc(Cl)cc24)CCCC3)c1OC	x	x	-1%	6%	x	x
Cc1ccc(S(=O)(=O)N2CCN(C(=O)n3ccnc3)CC2)cc1	1%	-6%	-15%	-24%	7.4µM*	u
O=S(=O)(c1cccc(F)c1)N1CCN(C(=S)NCc2ccccc2)CC1	-1%	-24%	-10%	u	u	3.7µM*
O=C(CCCC1=NS(=O)(=O)c2ccccc2N1)N1CCN(c2ccc([N+](=O)[O-])cc2)CC1	x	-22%	-12%	2%	u	8.3µM*
CCS(=O)(=O)N1CCC(C(=O)NCCCN2CCC(Cc3ccccc3)CC2)CC1	-1%	3%	2%	-1%	9.3µM*	-2%
O=C(CC1Sc2ncnn2C1=O)Nc1ccc(Br)cc1 (stereo not given)	-31%	-45%	1µM*	-16%	10µM*	2%
CCc1cc2c(=O)n(Cc3ccco3)c(SCc3c(C)noc3C)nc2s1	-10%	-11%	11µM*	u	u	u
COc1ccc(OC)c(NC(=O)N2CCCC(CNS(=O)(=O)c3cccs3)C2)c1 (stereo not given)	0%	-17%	-16%	3%	-6%	u
Cc1cc(C)c(NC(=O)C(C)c2cccc(C(=O)c3ccccc3)c2)c(C)c1 (stereo not given)	-5%	-57%	32%	-13%	u	3%
CCc1ccccc1NC(=O)C1CC(c2ccc(F)cc2)=NO1 (stereo not given)	-3%	-2%	7%	u	-6%	-4%
CC(C)C(=O)Nc1cc2c(cc1C(=O)c1ccccc1)OCCO2	2%	-10%	11%	-6%	1.3µM*	u
Nc1nc(NCC2CCCO2)nc(Nc2ccccc2)c1[N+](=O)[O-] (stereo not given)	17%	-18%	-5%	-5%	u	10µM*
O=C(N/N=C/C=C/c1ccco1)c1ccccc1Cl	1%	-43%	u	-14%	-5%	19%
CCOc1ccc(-c2cccc(NS(=O)(=O)c3c(C)cc(C)cc3C)c2)nn1	x	x	8%	22%	x	x
O=C(O)c1ccc(NC(=S)NC(=O)c2cccc(COc3ccccc3)c2)cc1	-2%	-47%	25µM*	2%	u	8%
CC1(C)CCc2cc(-c3ccnc(=S)[nH]3)ccc2O1	0%	-35%	2%	0%	-70%	-28%
